Bioassay records from PubChem.
Marburg entry = inhibitors of Marburg virus binding or entry into cells; actives 6.5% (n = 18,000); Potency, µM (series often up to 49.2 µM), for the others: top-dose activity change, negative = inhibition, usual class: inhibitors; AID 720532; Marburg virus pseudotype entry/binding inhibition, cell-based
LASV entry inh = blocks Lassa virus binding or cell entry. Lassa virus pseudotyped entry inhibition, cell-based qHTS. Potency, µM (top dose mostly 49.2 µM), without a hit: top-dose activity change, negative = inhibition, usual class: inhibitors. actives 4.1% (n = 18,000)
Active calls of the source: *; ? = inconclusive; · = no result shown; ! = not confirmed by another sample; [ ] = dose if it differs, or a comment. In the library only some 8.6% were active in any assay of this set; here they are far more common. Calls follow the shape of the full dose curve; tested in HEK293 cells. % is scaled to controls: 0 for no effect and ±100 for the full control effect; potency is read from the fitted curve at half-maximal effect.

SMILES | Marburg entry | LASV entry inh
CC(C)c1ccc(Cn2ccc3c4c(N)nc(NC5CC5)nc4ccc32)cc1 | 4µM* | 13µM*
Cc1ncc(COP(=O)(O)O)c(CN)c1O | 1% | -9%
Cc1cc2c(OCC(CNC(C)(C)C)OC(=O)c3ccccc3)cccc2[nH]1 (centres undefined) | 35µM* | -21%
COC(=O)[C@H](Cc1ccccc1)NC(=O)[C@@H](N)CC(=O)O | 22% | 3%
CCc1nc(N)nc(N)c1-c1ccc(Cl)cc1 | 14µM* | ?
CC(C)C[C@H]1COc2cc(NC3CC3)ccc2S(=O)(=O)N1 | 13% | -10%
O=C(NCC1Cc2cccc(-c3ncccn3)c2O1)c1cccc(-c2ccccc2F)c1 (centres undefined) | -1% | -14%
CC(C)=CCCC(C)=CCON=C1C[C@@H](O)[C@@H](O)[C@@H]2[C@H]3C(=O)N(Cc4ccc5c(c4)OCO5)C(=O)[C@@H]3CC[C@H]12 | -17%[8.59 µM] | ·
Cn1cc(C2=C(c3cn(C4CCN(Cc5ccccn5)CC4)c4ccccc34)C(=O)NC2=O)c2ccccc21 | 7.1µM* | ?
CCCCn1c(C)cc2c(c1=O)[C@H]1O[C@](c3ccsc3)(Cc3ccccc31)O2 | ? | 11%[8.59 µM]
C=CCN=C1NC(c2cccc(C(F)(F)F)c2)C(C(=O)OC)=C(C)N1CC (centres undefined) | 12%[8.59 µM] | -27%[8.59 µM]
CCN1C(=O)[C@@H]2[C@H]3[C@H](O)[C@H](O)CC(=NOCC[C@@H]4C=C[C@H](OC(C)=O)[C@@H](COC(C)=O)O4)[C@@H]3CC[C@H]2C1=O | -15%[8.59 µM] | -1%[8.59 µM]
Cc1c(C(=O)NCCc2ccccn2)cnn1-c1nccc(-c2cccs2)n1 | 9% | 2%
CC(C)CCON=O | -23% | -6%
CNCC[C@@H](Oc1ccccc1C)c1ccccc1 | 28µM*! | 3%
COc1cc2c(C=O)c3c4c(cc(OC)c(OC)c4c2cc1OC)CCN3C | ? | 16µM*
CC(=O)N[C@@H](CSC/C=C(\C)CCC=C(C)C)C(=O)O | 17% | 4%
COCOc1c2c(c(OCOC)c3c(OCOC)cccc13)C(=NNS(=O)(=O)c1ccc(C)cc1)C1=C2CCCC1 | ? | -22%[8.59 µM]
CN(C)CCOC1=Cc2ccccc2Sc2ccc(Cl)cc21 | 13µM* | ?
CC(C)(C)NCC(O)COc1ccc(NC(=O)NC2CCCCC2)cc1 (centres undefined) | -9% | -10%
CC(=O)[C@@]12C3[C@@H](CCN3C(=O)N[C@H]1c1ccccc1)[C@H]2c1ccccc1 (some centres undefined) | 21%[8.59 µM] | -4%[8.59 µM]
CCN1C(=NCCCOC(C)C)N[C@@H](CCc2ccccc2)[C@H](C(=O)OC)[C@H]1C | 3%[8.59 µM] | 20%[8.59 µM]
NCCCCCCNS(=O)(=O)c1ccc2c(Cl)cccc2c1 | 13µM* | 28µM*
CC(C)(c1ccc(OCC2CO2)cc1)c1ccc(OCC2CO2)cc1 (centres undefined) | 7.1µM*! | 8.9µM*!
Cc1nc2sccn2c(=O)c1CCN1CCC(=C(c2ccc(F)cc2)c2ccc(F)cc2)CC1 | ? | 35µM*
SMILES | Marburg entry | LASV entry inh
Cc1ccc2[nH]c(-c3cccc(F)c3)cc(=O)c2c1 | ? | 9%
CC(=O)[C@H](CC(C)C)NC(=O)[C@@H](CC(C)C)NC(=O)[C@H](CC(C)C)NC(=O)OCc1ccccc1 | -87% | 0.32µM*
CC(CCN1CCc2nc(-c3ccccc3)c(-c3ccccc3)cc2C1)=NO[C@H](C)CN1CCCCc2nc(C)c(C)cc21 | 25%[8.59 µM] | 7%[8.59 µM]
CC(=O)OC[C@H]1O[C@H](C#Cc2ccc(C(C)(C)C)cc2)C=C[C@H]1OC(C)=O | ? | -26%[8.59 µM]
CCN(CC)CC1CCN(c2ncc3ncnc(Nc4ccc(F)c(Cl)c4)c3n2)CC1 | 3.5µM* | ?
CCOC(=O)[C@]12C[C@]3(OC)CCN(C(=O)N[C@@H]1c1ccccc1)[C@@H]32 | 10%[8.59 µM] | ?
O=C(Nc1ccccc1)c1cc([N+](=O)[O-])ccc1Cl | ? | -25%
CC(C)(Cc1c[nH]c2ccccc12)NCC(O)COc1ccccc1C#N (centres undefined) | 7.9µM* | ?
CCC(C)[C@H]1O[C@]2(C=C[C@@H]1C)C[C@@H]1C[C@@H](C/C=C(\C)[C@@H](O[C@H]3C[C@H](OC)[C@@H](O[C@H]4C[C@H](OC)[C@H](NC(C)=O)[C@H](C)O4)[C@H](C)O3)[C@@H](C)/C=C/C=C3\CO[C@@H]4[C@H](O)C(C)=C[C@@H](C(=O)O1)[C@]34O)O2 (some centres undefined) | 8.9µM* | 13µM*
C[C@H]1CN(c2ccc(Br)cc2)C(=O)[C@H]1CC(=O)Nc1ccc(Br)cc1 | ? | 14%
COc1cc([C@@H]2c3cc4c(cc3[C@@H](O[C@@H]3O[C@H]5CO[C@@H](C)O[C@@H]5[C@@H](O)[C@H]3O)[C@@H]3COC(=O)[C@@H]23)OCO4)cc(OC)c1O | ? | 2.8µM*
CN(C(=O)Cc1ccccc1)[C@H](CN1CCCC1)c1ccccc1 | ? | -2%
COc1cc(C(=S)N2CCOCC2)cc(OC)c1OC | -3% | -9%
C=C(C)C(=O)C=CC=Cc1ccccc1 | -87%[8.59 µM] | ·
CC(=O)OC[C@H]1O[C@H](CCON=C[C@@H](C)[C@H](OCc2ccccc2)C(C)C)C=C[C@@H]1OC(C)=O | -2%[8.59 µM] | -11%[8.59 µM]
CCCCCC(=O)N1C[C@@H](O)[C@H](n2cc(COC(=O)c3ccccc3)nn2)C[C@H]1c1ccc(OC)cc1 | -17% | 11%
CN(C)Cc1c[nH]c2ccccc12 | 6% | -2%
Cc1cc(F)ccc1O[C@H]1C=C[C@@H](c2ccc3c(c2)OCO3)O[C@H]1CO | 14%[8.59 µM] | 10%[8.59 µM]
Oc1ccc2c3c1O[C@H]1c4[nH]c5ccccc5c4C[C@]4(O)[C@H](C2)N(CC2CC2)CC[C@@]314 | 22µM* | ?
COCC1CN(CCc2ccc(F)cc2)[S+](=O)([O-])c2c(OCCN3C(=O)[C@H]4[C@H](C3=O)[C@H]3C=C[C@@H]4C3)cccc2O1 (some centres undefined) | -18% | -10%
CCCCN1CCC[C@@H]1CNC(=O)c1cc(C#N)c2ccccc2c1OC | 14µM* | ?
CC(=O)C1CCC2C3CCC4=CC(=O)CC[C@@]4(C)C3CC[C@]12C (some centres undefined) | 22µM* | 9%
C[C@]12CC[C@@H]3c4ccc(O)cc4CC[C@H]3[C@@H]1CC[C@@H]2OC(=O)CCC1CCCC1 | 20% | 28µM*!
O=C(OC1Cc2c(O)cc(O)cc2OC1c1cc(O)c(=O)c2c(O)c(O)cc(C3Oc4cc(O)cc(O)c4CC3OC(=O)c3cc(O)c(O)c(O)c3)c2c1)c1cc(O)c(O)c(O)c1 (centres undefined) | 1.3µM* | -16%
N#CCCCS(=O)(=O)c1nnnn1-c1ccccc1 | ? | 24%[8.59 µM]
CCCC=Cc1ccc(CN2C(C)C(=O)N(Cc3cn(Cc4ccco4)nn3)CCS2(=O)=O)cc1 (centres undefined) | ? | -2%
